High-throughput results from PubChem.
Pf growth 96h: Primary qHTS for delayed death inhibitors of the malarial parasite plastid, 96 hour incubation. P. falciparum luciferase reporter growth, 96 h. Potency, µM (highest dose often 28.7 µM), for inactives: at the top dose activity change, negative = inhibition, actives largely listed as inhibitors. hit rate 6.9% among 320,000. AID 504834, 2011; further: on the % scale 0 is the no-effect control and ±100 the full control effect
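P. falciparum expressing integrated firefly luciferase, in erythrocytes at 2% hematocrit, 0.05% parasitemia, incubated with compounds 96 h at 37 C, 5% CO2. Growth inhibition read as loss of luminescence; two-generation exposure targets delayed-death apicoplast inhibitors.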
AMA1-RON2 inh: qHTS for Inhibitors of AMA1-RON; Towards Development of Antimalarial Drug Lead: Primary Screen; Plasmodium falciparum AMA1 (3D7) - RON2 peptide interaction; AlphaScreen AMA1-biotinylated RON2 peptide binding; Potency, µM (series often up to 58.2 µM), inactives show at the highest dose activity change, negative = inhibition, most hits filed as inhibitors; hit rate 0.2% among 360,000;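 further: 0% = vehicle wells and -100% = peptide control; nearly all actives have a fitted effect of over 45% in size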
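AMA1 (3D7) with his tag at 25 nM final met compounds first, then biotinylated RON2 peptide at 25 nM; detection used donor plus acceptor beads, 10 µg/mL apiece, read by AlphaScreen after 30 min at room temperature.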
Pf growth 48h: Primary qHTS for delayed death inhibitors of the malarial parasite plastid, 48 hour incubation. P. falciparum luciferase growth in erythrocytes, 48 h. Potency, µM (series often up to 28.7 µM), inactives show at the highest dose activity change, negative = inhibition, hits mostly inhibitors. hit rate 5.9% among 310,000; further: on the % scale 0 is the no-effect control and ±100 the full control effect
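In quantitative HTS format, infected erythrocytes bearing luciferase-reporter parasites were treated for a single generation at 37 C. Luminescence after adding detection reagent served as the growth measure.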
HCV inhibitor: qHTS Assay for Inhibitors of Hepatitis C Virus (HCV) | Huh7.5.1 HCVcc-Cre infection, luciferase reporter, 44 h | Potency, µM (titrated, usually from 41.8 µM), for inactives: top-dose activity change, negative = inhibition, hits mostly inhibitors | hit rate 3.4% among 340,000 | AID 651820, 2012; further: on the % scale 0 is the no-effect control and ±100 the full control effect
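Luciferase read-out (15 sec integration) after a 15 min room-temperature substrate step quantifies HCVcc-Cre infection. Cells, 1,000 per well, had compound added 4 h post-plating, then virus at ~0.5 moi, and were cultured 44 h.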
HCV confirm: qHTS Assay for Inhibitors of Hepatitis C Virus (HCV): Confirmation Assay for Cherry-picked Compounds; Potency, µM (top dose mostly 41.8 µM), without a hit: at the highest dose activity, negative = inhibition, usual class: inhibitors; shares compounds with HCV inhibitor; AID 720575, 2013; HCVcc-Cre infectious virus cell assay, luciferase, inhibition; hit rate 78% among 640; further: nearly all actives have a fitted effect of over 80% in size
HCV host tox: qHTS Assay for Inhibitors of Hepatitis C Virus (HCV): Cytotoxicity Counterscreen for Cherry-picked Compounds | shares compounds with HCV inhibitor | HCV host cell line cytotoxicity counterscreen | Potency, µM (doses to about 41.8 µM), for the others: top-dose activity change, negative = cytotoxicity, most hits filed as inhibitors | hit rate 22% among 640;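 further: 44 h compound exposure; on the % scale 0 is the no-effect control and ±100 the full control effect; nearly all actives have a fitted effect of over 55% in size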
* hit, by the source's call; ? = inconclusive; nt = not tested or not shown; [ ] = another dose, or the depositor's remark. Most compounds without a hit are left out; they make up all but 11% or so of the library. The call rests on the fitted dose curve; in most records, active means well fitted curve in the direction sought with a large enough effect; inconclusive means small, poorly fitted or top-dose-only effect, or another doubt; inactive means no such curve, though single readings can be large; an effect the other way counts as inactive or inconclusive. Potency means the concentration at half of the fitted maximal effect.

SMILES	Pf growth 96h	AMA1-RON2 inh	Pf growth 48h	HCV inhibitor	HCV confirm	HCV host tox
Cc1cc(=O)n2c3ccccc3n(CC(O)CN3CCCC3)c2c1C#N (stereo unspecified)	?	-4%	?	2µM*	13µM*	-22%
CN1CCN(/N=C/c2ccc(Cl)c(Cl)c2)CC1	162%	-15%	134%	?	?	-18%
NC(=O)c1ncn([C@@H]2O[C@H](CNCc3ccc(-c4cc(C(F)(F)F)ccc4Cl)o3)[C@@H](O)[C@H]2O)n1	nt	9%	nt	3.2µM*	-17%	0.025µM*
COC(=O)c1c(NC(=O)Cc2cccs2)sc2c1CCCC2	?	-10%	-6%	5µM*	13µM*	?
COC(=O)c1nn2c(C(F)(F)F)cc(-c3ccc(Br)o3)nc2c1Br	nt	?	16%	5.6µM*	?	-19%
CCN(Cc1cc2ccccc2[nH]c1=O)S(=O)(=O)c1ccccc1	-23%	29%	1%	?	nt	nt
Cc1cccc2cc(C#N)c(NCCCNS(=O)(=O)c3ccc(Cl)cc3)nc12	-24%	79%	0%	8.9µM*	14µM*	?
COc1ccc(-c2nc(SCc3ccccc3)n(S(C)(=O)=O)n2)cc1	107%	5%	36%	2.8µM*	-27%	35%
COc1cc(C2C(C#N)=C(N)N(c3cccnc3)C3=C2C(=O)CCC3)ccc1O (stereo unspecified)	?	19%	nt	14%	nt	nt
COCCn1c(=O)[nH]c2cc(C(=O)N3CCN(c4ccc(Cl)cc4)CC3)ccc2c1=O	26%	10%	-27%	8.9µM*	7µM*	?
COc1ccc(S(=O)(=O)n2ccc(-c3ccc(OCCN(C)c4ccccn4)cc3)n2)cc1	10µM*	-15%	4.7µM*	6.3µM*	7µM*	?
COc1ccc(Cl)cc1NC(=O)c1ccoc1C	nt	-1%	4%	5.6µM*	14µM*	8%
Oc1ccc(C[C@H]2CNC(=S)N2CC2CCCN2C[C@H](Cc2ccc(O)cc2)N2C[C@H](Cc3ccccc3)N(CC3CCCCC3)C2=S)cc1 (stereo partly specified)	nt	50%	nt	2.5µM*	8.9µM*	-19%
O=C1OCCN1C(=O)[C@H]1[C@H](c2ccc([N+](=O)[O-])cc2)C(c2ccc(F)cc2)=NN1c1ccc(Br)cc1	nt	-1%	nt	-56%	?	26%
O=C(CN1CCOCC1)NN1CC(=O)N(c2ccc(Cl)cc2)CC1=O	-3%	4%	-6%	8%	nt	nt
CCCCn1c(N)c(N(CC(C)C)C(=O)c2cc3c(s2)CCCCC3)c(=O)[nH]c1=O	-12%	9%	6%	-10%	nt	nt
C[C@]12CC[C@@H]3c4ccc(O)c(O)c4CC[C@H]3[C@@H]1CC[C@@H]2O	nt	?	nt	2.8µM*	20µM*	1%
CC(C)CC1NC(=O)N(CC(=O)N(C)C2CCCCC2)C1=O (stereo unspecified)	nt	1%	nt	12%	nt	nt
CC[n+]1c(/C=C2\Sc3ccccc3N2C)ccc2cccc(C)c21	10%	-16%	?	2.8µM*	2.5µM*	2.5µM*
COc1ccc(C(C#N)CC(=O)c2ccc(OC)c(OCc3ccccc3)c2)cc1OC (stereo unspecified)	nt	-4%	nt	nt	nt	nt
COc1ccc(C(=O)Nc2ccccc2C(=O)N2CCCCC2C)cc1 (stereo unspecified)	18%	12%	10%	3%	nt	nt
O=c1oc2cc(OCc3ccc(F)cc3F)ccc2cc1-c1ccc2ccccc2n1	?	nt	-12%	1%[0.335 µM]	nt	nt
O=C(NC1CCCCC1)C1CCCN1S(=O)(=O)c1ccc(Cl)cc1 (stereo unspecified)	46%	-2%	-18%	7%	nt	nt
COc1ccc(CCNC(=O)c2cc3c(=O)n4ccccc4nc3n(CCCN3CCOCC3)c2=N)cc1	?	-13%	?	8.9µM*	16µM*	14%
COc1ccc([N+](=O)[O-])cc1NC(=O)c1ccco1	28%	10%	56%	?	?	18%
SMILES	Pf growth 96h	AMA1-RON2 inh	Pf growth 48h	HCV inhibitor	HCV confirm	HCV host tox
CC(C)n1nc(C(=O)OCn2nnc3ccccc3c2=O)c2ccccc2c1=O	?	-14%	10%	17%	nt	nt
O=C1c2ccccc2C(O)(c2ncc[nH]2)N1CCc1ccccc1 (stereo unspecified)	nt	27%	-6%	15%	nt	nt
COc1ccccc1C(=O)NC(=O)CSc1nnnn1C	nt	25%	nt	5%	nt	nt
Cc1cc(C)c(C(=O)OCCNC(=O)c2cccnc2)cc1C	8%	-18%	-18%	8.9µM*	?	-24%
O=S(=O)(/C(=C\c1ccc(C(F)(F)F)cc1)c1nc2ccccc2[nH]1)c1ccccc1	nt	-9%	nt	1.4µM*	7.9µM*	-97%
COc1ccc(CCNC(=O)c2cc3c(=O)n4ccccc4nc3n(C3CCCCC3)c2=N)cc1	4.1µM*	4%	?	7.9µM*	14µM*	-10%
CCCCn1c(SCc2nc3ccccc3s2)nc2cc(S(N)(=O)=O)ccc21	?	-1%	nt	?	18µM*	-38%
CCOC(=O)C1(CCc2ccccc2)CCN(C(=O)C2=C(C)OCCO2)CC1	?	-10%	-4%	-15%	nt	nt
O=C(NC1CC1)C1=C[C@@H](c2c[nH]c3ccccc23)C[C@@H](OCCCCO)O1	?	19%	?	?	nt	nt
C[C@@H]1O[C@@H](O[C@H]2C[C@@H](O)[C@@]3(CO)[C@H]4[C@H](O)C[C@]5(C)[C@@H](C6=CC(=O)OC6)CC[C@]5(O)[C@H]4CC[C@@]3(O)C2)[C@@H](O)[C@H](O)[C@H]1O	-2%	nt	-6%	nt	nt	nt
COc1ccc(C(O)(CCN2CCOCC2)c2ccccc2)cc1 (stereo unspecified)	?	-4%	4%	-1%	nt	nt
CC(C)(C)C1CCc2c(sc3ncn(N)c(=N)c23)C1 (stereo unspecified)	-29%	100%	5%	?	6.3µM*	?
CCCCCn1c(=O)c(C(=O)NCc2ccco2)c(O)c2ccccc21	?	19%	?	?	25µM*	?
Cc1nc2ccccc2n1Cc1ccc(Br)cc1	nt	-11%	nt	2.5µM*	2µM*	2µM*
Cc1cc(CCNC=O)c(C)c2c1oc1ccccc12	nt	-4%	nt	?	nt	nt
Cc1ccc2sc(N(CCCN(C)C)C(=O)c3ccc(Br)s3)nc2c1C	?	25µM*	?	7.1µM*	?	-28%
C/C(=N\NC(=O)C(C)n1nc(C)c([N+](=O)[O-])c1C)c1ccccc1O (stereo unspecified)	?	86%	9.3µM*	2.5µM*	7.9µM*	?
COc1ccc(CCC(C)NC(=O)Cc2ccc(OC)c(OC)c2)c(OC)c1 (stereo unspecified)	0%	-2%	-21%	7.1µM*	11µM*	?
